Laboratory results reported in the supplement of paper PMC11732987, “Enantioselective OTUD7B fragment discovery through chemoproteomics screening and high-throughput optimisation” (Communications Chemistry, 2025).

What was measured:
Test in all cases: log2 ratio of Biotin-Ahx-Ub-VS probe labelling (fragment/DMSO); higher = less target engagement (more negative = stronger competition), active = hit call of the paper (q ≤ 0.05, log2 ratio ≤ -1)
Details in all cases: compound concentration: 200 uM; treatment time: 3 h
[1] = target: USP16 (UniProt Q9Y5T5)
Method in brief: (§1)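 The table lists average log2 ratios of fragment over vehicle, from an unpaired t-test on global-median-normalised Spectronaut label-free quantities. Proteins with ≥2 unique peptides were used. Samples were HEK293T lysate (495 µg) treated in triplicate with fragment at 200 µM or vehicle for 3 h, then with Biotin-Ahx-Ub-VS (0.5 µM final) for 1 h, with labelled DUBs NeutrAvidin-enriched and run by diaPASEF LC-MS/MS.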

[2] = target: T1, USP19 (UniProt O94966)
T1 sequence (whole entry): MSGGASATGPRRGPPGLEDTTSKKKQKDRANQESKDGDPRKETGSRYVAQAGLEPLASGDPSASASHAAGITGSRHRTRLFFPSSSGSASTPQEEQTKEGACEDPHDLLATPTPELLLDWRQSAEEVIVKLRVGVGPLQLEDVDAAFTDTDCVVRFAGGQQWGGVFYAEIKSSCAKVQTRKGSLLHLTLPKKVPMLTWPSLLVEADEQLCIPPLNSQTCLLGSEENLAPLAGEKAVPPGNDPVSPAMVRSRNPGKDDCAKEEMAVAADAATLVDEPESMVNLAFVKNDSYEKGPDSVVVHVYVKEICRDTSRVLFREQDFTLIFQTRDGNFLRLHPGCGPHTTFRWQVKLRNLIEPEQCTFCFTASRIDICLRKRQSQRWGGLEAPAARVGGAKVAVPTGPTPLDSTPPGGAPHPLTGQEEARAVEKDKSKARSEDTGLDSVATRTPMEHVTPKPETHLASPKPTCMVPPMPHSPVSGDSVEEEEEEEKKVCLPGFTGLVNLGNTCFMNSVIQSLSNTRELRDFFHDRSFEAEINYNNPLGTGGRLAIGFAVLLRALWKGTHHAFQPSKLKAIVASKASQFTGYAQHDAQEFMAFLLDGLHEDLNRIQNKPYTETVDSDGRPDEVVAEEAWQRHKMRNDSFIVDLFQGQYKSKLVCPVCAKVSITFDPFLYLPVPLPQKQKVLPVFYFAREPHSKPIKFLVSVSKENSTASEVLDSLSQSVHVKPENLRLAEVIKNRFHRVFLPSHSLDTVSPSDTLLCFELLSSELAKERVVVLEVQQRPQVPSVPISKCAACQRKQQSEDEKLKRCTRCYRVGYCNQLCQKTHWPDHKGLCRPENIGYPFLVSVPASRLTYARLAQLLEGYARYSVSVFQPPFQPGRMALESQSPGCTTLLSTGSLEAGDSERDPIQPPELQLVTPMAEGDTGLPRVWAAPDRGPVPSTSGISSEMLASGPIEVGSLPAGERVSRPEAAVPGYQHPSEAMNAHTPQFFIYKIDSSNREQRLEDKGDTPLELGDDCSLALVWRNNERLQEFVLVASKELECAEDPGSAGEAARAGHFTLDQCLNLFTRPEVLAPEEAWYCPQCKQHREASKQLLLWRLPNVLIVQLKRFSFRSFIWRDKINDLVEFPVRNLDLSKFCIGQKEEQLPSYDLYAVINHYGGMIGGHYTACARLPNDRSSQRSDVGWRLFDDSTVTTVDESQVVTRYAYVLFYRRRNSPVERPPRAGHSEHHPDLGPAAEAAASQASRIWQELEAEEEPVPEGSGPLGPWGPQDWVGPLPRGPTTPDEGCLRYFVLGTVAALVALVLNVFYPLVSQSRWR
Method in brief: as §1

[3] = target: USP24 (UniProt Q9UPU5)
Method in brief: as §1

[4] = target: T2, USP25 (UniProt Q9UHP3)
T2 sequence (whole entry): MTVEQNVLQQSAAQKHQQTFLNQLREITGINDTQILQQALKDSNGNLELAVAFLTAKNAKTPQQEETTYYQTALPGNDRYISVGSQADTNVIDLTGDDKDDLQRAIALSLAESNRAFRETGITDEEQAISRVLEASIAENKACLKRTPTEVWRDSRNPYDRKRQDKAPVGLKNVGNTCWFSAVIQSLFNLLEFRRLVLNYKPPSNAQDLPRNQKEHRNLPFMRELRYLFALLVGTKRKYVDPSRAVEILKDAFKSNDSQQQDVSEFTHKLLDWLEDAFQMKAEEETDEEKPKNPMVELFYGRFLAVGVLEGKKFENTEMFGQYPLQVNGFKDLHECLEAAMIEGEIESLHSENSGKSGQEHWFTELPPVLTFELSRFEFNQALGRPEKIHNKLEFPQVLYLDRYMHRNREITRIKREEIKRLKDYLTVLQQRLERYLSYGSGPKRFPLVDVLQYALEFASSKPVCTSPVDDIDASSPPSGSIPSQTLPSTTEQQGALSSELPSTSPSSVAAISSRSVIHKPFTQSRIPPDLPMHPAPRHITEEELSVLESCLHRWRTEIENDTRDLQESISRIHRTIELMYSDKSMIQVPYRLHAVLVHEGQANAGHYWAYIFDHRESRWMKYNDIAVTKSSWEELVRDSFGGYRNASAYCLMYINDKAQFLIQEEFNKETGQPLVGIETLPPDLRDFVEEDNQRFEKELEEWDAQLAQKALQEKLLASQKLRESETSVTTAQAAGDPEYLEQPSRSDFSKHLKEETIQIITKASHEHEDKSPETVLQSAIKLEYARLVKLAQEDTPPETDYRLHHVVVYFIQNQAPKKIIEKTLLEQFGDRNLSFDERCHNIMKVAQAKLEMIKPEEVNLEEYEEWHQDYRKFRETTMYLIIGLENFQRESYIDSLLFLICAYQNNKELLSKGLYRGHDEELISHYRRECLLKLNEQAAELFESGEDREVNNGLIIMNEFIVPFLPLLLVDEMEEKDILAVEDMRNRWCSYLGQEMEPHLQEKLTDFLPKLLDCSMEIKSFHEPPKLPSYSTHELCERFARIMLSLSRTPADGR
Method in brief: as §1

[5] = target: T3, USP28 (UniProt Q96RU2)
T3 sequence (whole entry): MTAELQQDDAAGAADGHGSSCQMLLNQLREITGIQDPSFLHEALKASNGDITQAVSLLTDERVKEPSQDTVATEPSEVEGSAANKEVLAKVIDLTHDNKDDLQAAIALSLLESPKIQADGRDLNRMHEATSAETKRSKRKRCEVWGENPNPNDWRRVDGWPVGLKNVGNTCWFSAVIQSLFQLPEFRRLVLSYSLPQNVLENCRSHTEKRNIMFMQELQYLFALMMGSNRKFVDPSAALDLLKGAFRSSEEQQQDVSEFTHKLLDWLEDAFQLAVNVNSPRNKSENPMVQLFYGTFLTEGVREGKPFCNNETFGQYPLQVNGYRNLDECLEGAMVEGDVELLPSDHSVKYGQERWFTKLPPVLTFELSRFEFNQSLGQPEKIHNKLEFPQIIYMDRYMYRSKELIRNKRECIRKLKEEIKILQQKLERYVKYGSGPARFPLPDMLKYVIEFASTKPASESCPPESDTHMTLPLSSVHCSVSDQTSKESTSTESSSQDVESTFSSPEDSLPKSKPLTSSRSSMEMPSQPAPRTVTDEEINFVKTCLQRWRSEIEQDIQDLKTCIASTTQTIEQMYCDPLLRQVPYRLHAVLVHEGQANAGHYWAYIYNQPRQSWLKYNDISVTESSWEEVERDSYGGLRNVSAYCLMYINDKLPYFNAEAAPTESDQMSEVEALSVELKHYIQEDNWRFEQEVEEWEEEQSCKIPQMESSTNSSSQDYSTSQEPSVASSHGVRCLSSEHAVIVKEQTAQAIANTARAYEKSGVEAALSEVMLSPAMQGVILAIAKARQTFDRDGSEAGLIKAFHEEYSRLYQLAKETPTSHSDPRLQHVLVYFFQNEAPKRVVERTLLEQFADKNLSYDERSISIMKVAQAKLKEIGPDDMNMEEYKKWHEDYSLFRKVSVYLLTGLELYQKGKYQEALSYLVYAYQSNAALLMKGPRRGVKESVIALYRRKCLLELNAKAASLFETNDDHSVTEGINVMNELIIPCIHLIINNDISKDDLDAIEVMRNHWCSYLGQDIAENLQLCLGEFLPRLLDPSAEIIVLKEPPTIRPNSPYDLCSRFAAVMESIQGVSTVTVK
Method in brief: as §1

Measured: log2 ratio of Biotin-Ahx-Ub-VS probe labelling

Chain of USP24 (Q9UPU5 whole entry): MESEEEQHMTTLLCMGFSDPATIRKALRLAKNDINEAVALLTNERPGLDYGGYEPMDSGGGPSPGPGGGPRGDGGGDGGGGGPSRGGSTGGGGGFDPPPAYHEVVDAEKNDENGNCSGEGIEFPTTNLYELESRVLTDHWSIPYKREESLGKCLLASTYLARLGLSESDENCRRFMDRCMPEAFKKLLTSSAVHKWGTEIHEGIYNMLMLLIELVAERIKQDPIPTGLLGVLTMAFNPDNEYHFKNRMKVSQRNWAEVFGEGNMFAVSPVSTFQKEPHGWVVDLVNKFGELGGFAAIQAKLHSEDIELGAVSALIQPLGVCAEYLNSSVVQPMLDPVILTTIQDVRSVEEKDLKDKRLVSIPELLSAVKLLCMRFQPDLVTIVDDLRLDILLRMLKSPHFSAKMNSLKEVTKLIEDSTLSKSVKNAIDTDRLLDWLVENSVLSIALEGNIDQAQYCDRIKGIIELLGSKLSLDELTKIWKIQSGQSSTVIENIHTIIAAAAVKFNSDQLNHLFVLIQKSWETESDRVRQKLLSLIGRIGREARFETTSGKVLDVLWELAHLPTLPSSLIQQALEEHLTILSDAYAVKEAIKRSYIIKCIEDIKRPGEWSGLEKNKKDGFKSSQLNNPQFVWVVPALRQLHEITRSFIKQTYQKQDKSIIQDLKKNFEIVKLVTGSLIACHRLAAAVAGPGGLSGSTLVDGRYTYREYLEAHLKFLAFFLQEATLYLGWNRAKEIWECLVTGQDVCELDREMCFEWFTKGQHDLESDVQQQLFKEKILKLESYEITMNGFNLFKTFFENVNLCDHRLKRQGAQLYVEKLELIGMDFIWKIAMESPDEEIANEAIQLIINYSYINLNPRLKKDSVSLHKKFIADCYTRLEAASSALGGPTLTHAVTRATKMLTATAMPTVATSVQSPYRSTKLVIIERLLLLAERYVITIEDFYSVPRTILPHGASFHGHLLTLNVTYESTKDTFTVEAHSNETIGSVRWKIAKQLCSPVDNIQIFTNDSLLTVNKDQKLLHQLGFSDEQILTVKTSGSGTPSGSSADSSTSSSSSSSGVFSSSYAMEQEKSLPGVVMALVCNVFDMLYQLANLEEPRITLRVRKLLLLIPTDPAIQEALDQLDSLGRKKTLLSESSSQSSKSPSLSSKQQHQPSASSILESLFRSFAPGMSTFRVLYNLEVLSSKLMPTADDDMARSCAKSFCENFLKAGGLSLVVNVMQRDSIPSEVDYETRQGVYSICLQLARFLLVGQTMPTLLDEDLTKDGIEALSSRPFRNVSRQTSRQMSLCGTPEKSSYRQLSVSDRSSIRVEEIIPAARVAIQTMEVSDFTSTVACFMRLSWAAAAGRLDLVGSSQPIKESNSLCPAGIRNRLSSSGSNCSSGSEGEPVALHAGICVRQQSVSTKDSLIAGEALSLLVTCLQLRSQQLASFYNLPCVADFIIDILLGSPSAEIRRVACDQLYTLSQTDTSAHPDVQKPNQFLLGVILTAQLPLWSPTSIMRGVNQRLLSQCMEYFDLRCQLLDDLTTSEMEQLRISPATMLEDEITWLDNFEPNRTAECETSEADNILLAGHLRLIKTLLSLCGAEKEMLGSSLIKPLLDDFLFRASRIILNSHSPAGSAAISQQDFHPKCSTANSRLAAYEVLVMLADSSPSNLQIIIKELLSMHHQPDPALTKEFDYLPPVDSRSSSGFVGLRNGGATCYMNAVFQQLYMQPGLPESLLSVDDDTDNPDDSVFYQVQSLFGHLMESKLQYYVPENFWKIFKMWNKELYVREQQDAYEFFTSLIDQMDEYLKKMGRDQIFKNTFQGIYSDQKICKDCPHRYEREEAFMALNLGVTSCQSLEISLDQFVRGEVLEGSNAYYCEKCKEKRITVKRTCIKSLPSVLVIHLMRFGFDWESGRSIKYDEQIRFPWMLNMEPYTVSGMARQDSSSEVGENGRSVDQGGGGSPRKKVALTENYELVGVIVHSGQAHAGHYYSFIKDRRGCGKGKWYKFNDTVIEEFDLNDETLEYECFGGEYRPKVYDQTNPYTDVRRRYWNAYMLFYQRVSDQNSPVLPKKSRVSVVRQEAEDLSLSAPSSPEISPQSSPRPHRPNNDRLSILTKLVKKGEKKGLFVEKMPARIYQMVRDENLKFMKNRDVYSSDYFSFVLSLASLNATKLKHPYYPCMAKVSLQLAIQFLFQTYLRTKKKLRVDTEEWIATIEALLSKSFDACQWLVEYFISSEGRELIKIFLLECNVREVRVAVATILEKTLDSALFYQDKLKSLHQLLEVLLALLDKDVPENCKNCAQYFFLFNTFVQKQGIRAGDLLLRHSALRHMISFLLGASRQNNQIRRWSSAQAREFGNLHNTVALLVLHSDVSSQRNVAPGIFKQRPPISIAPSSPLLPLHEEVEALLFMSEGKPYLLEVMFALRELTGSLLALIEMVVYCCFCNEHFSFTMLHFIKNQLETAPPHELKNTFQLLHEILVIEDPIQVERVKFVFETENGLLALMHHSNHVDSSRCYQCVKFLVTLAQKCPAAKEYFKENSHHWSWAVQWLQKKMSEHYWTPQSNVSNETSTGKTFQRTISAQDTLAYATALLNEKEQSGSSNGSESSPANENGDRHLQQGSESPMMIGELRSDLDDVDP
Chain of USP16 (Q9Y5T5 whole entry, looked up, the tested form may be a part): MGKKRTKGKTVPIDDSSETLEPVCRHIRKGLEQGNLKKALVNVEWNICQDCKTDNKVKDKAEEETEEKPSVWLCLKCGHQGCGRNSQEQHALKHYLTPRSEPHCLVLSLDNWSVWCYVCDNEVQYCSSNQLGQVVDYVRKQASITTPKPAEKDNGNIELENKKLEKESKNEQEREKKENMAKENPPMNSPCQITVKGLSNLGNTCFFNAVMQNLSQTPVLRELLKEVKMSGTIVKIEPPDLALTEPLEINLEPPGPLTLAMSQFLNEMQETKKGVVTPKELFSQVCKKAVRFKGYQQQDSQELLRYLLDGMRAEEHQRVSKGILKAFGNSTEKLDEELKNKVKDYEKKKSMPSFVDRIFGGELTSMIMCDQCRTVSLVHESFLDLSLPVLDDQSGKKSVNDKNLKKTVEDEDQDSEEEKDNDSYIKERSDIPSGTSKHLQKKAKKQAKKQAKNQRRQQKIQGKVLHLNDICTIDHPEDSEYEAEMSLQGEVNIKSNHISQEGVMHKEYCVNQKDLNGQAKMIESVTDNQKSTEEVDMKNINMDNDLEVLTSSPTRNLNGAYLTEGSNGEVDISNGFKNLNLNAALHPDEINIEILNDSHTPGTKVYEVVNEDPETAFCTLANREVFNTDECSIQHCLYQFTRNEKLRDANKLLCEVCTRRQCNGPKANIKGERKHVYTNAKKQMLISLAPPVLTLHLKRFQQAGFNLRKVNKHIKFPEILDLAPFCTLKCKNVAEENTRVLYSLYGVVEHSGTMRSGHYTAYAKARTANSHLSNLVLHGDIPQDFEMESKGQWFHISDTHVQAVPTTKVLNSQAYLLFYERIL

O=C(CCl)N1CCC2(CCC(O)CC2)CC1
inactive: [1] 0.0341 | [2] 0.0572 | [3] -0.133 | [4] -0.0651 | [5] -0.372
